PubChem BioAssay AID2283364 (EPA ToxCast)
Inconclusive results are not listed. The source made the active and inactive calls. How the source made its calls: active means hit-call score of the fitted dose curve at least 0.9, where 1 is the maximum; inconclusive means response in the unintended direction; inactive means score below 0.9.

Target: human FK-506 Binding Protein (FKBP12), FKBP1A (gene 2280) (UniProt P62942)
Assay: NVS_OR_hFKBP12: NovaScreen (NVS) Nuclear Receptor Binding Assay for human FK-506 Binding Protein (FKBP12)
Procedure: NVS_OR_hFKBP12 is a biochemical, single-readout assay that uses extracted gene-proteins from E. coli in a cell-free assay. Measurements were taken 0.75 hour after chemical dosing in a 48-well plate.NVS_OR_hFKBP12 is one of one assay component(s) measured or calculated from the NVS_OR_hFKBP12 assay. It is designed to make measurements of radioligand binding, a form of binding reporter, as detected with scintillation counting signals by Filter-based radiodetection technology.Data from the assay component NVS_OR_hFKBP12 was analyzed into 1 assay endpoint. This assay endpoint, NVS_OR_hFKBP12, was analyzed in the positive analysis fitting direction relative to DMSO as the negative control and baseline of activity. Using a type of binding reporter, loss-of-signal activity can be used to understand changes in the binding as they relate to the gene FKBP1A. Furthermore, this assay endpoint can be referred to as a primary readout, because the performed assay has only produced 1 assay endpoint. To generalize the intended target to other relatable targets, this assay endpoint is annotated to the misc protein intended target family, where the subfamily is chaperone.
Binding assays used specific radioligands (tritiated, iodinated) with non-radioactive competitive displacement ligands in agonist or antagonist protocols (as indicated) and various reference compounds and inhibitors to titrate specific binding to receptors and transporters. Most enzyme assays (CYPs, kinases, phosphatases, proteases, HDACs) used recombinant protein and specific substrates (fluorescence mostly, some colorimetric and radioactive) and inhibitors, followed by a biochemical separation of substrate and product. All assays for the biochemical HTS were initially run in duplicate at a single concentration (10 uM for CYP450 assays and 25 uM for all others). Assay-chemical combinations meeting a pre-defined threshold (e.g., 30% inhibition and other criteria defined below) were then run in singleton concentration-response format with maximum concentration of 20 uM for CYPs and 50 uM for all others. Each assay was run with positive and negative controls, and concurrent controls on every plate. The follow-up (secondary) screen tested active chemical-pairs in concentration series, as well as a few additional assays not tested in the primary screen, some selected negative inactives, and several cases re-run in the concentration series for confirmatory purposes.

human FK-506 Binding Protein (FKBP12), FKBP1A (gene 2280), sequence (P62942 whole entry, looked up): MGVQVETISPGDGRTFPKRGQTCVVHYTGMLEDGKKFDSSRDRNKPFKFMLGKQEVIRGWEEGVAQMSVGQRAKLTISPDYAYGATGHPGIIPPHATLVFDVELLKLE

Row | Compound | outcome
1 | c1ccc(-c2ccccc2)cc1 | inactive
2 | O=C(O)c1nc(Cl)ccc1Cl | inactive
3 | CNC(=O)Oc1ccccc1OC(C)C | inactive
4 | Cc1cc(C)nc(NC(=O)NS(=O)(=O)c2ccccc2C(=O)OC2COC2)n1 | inactive
5 | CC[C@H](C)[C@H]1O[C@]2(C=C[C@@H]1C)C[C@@H]1C[C@@H](C/C=C(\C)[C@@H](O[C@H]3C[C@H](OC)[C@@H](O[C@H]4C[C@H](OC)[C@@H](O)[C@H](C)O4)[C@H](C)O3)[C@@H](C)/C=C/C=C3\CO[C@@H]4[C@H](O)C(C)=C[C@@H](C(=O)O1)[C@]34O)O2 (tested in a mixture with another compound) | inactive
6 | COC(=O)C=C(C)OP(=O)(OC)OC | inactive
7 | CO/N=C(/C1=NOCCO1)c1ccccc1Oc1ncnc(Oc2ccccc2Cl)c1F | inactive
8 | COP(=S)(OC)SCn1nnc2ccccc2c1=O | inactive
9 | Cc1ccn2nc(S(=O)(=O)Nc3c(F)cccc3F)nc2n1 | inactive
